Assay outcomes deposited in PubChem by ICCB-Longwood Screening Facility, Harvard Medical School.
The sample as a whole holds a higher share of hits than the screen did.
VACV E9 pol inh: inhibitors of vaccinia virus processive DNA synthesis (E9 polymerase); in vitro processive DNA synthesis, absorbance read-out; hits give low values; normalized absorbance, % (test concentration not listed); actives 0.94% (n = 46,000); in the data active means normalized absorbance mostly below about 85%, no sharp cut-off; inactive means mostly above about 86%
Active calls of the source: *; ! = a repeat was not active.

SMILES	VACV E9 pol inh
O=C(O)Cn1cc(C(=O)C2CC2)c2ccccc21	89
NC(=O)Cc1ccc(NC(=O)CCC(=O)O)cc1	100
O=C(O)c1ccc(N2N=C(C(F)(F)F)/C(=C/c3ccc(OC(=O)c4cccs4)cc3)C2=O)cc1	23*
FC(F)(F)c1cccc(-n2c(Cn3nnc(N4CCOCC4)n3)n[nH]c2=S)c1	109
CCCn1cc(SCC(=O)Nc2sc3c(c2C(=O)OCC)CCC3)c2ccccc21	93
CC(C)c1nc2cc3sc(C(C)C)nc3cc2s1	102
COc1ccc2cc(Br)ccc2c1CC(=O)Nc1nccs1	98
COc1ccc(S(=O)(=O)Cc2ccc(C(=O)N3CCOCC3)o2)cc1	98
O=C(NC1=NCCCCCN1)Nc1cccc(Cl)c1	100
O=C(Cc1csc(Nc2ccc(Cl)cc2)n1)NCc1ccccc1	100
Cc1[nH]n(-c2cccc(Cl)c2)c(=O)c1N=O	67*
CCOC(=O)CCC(=O)O[C@H]1[C@H](O[C@@H]2[C@@H](C)[C@H](O[C@H]3C[C@@](C)(OC)[C@@H](O)[C@H](C)O3)[C@@H](C)C(=O)O[C@H](CC)[C@@](C)(O)[C@H](O)[C@@H](C)C(=O)[C@H](C)C[C@@]2(C)O)O[C@H](C)C[C@@H]1N(C)C	98
Cc1ccc(CNC(=O)CSC2=Nc3ccccc3C3=NC(Cc4ccccc4)C(=O)N23)cc1 (stereo not given)	96
Clc1cccc(-n2cc(-c3ccccc3)c3c(NCC4CCCO4)ncnc32)c1 (stereo not given)	102
Cc1ccc(CC2SC(=O)NC2=O)cc1Cl (stereo not given)	81
Cc1csc(NC(=O)c2ccccc2C(=O)O)c1-c1nc2ccccc2s1	72*
ClCc1cccc2c(CCl)cccc12	102
O=C(NC1CCCc2ccccc21)C1CCCN(c2nnc(-n3cccc3)s2)C1 (stereo not given)	93
OC(CN1CCNCC1)Cn1c2ccc(Br)cc2c2cc(Br)ccc21 (stereo not given)	31*
Cc1ccc(/C=C/C(=O)O)o1	91
O=C(O)CCCC(=O)Nc1nc2ccccc2[nH]1	97
OC(CN1CCN(c2cccc(Cl)c2)CC1)Cn1c2ccccc2c2ccccc21 (stereo not given)	100
OC(CNC1CCCC1)Cn1c2ccccc2c2ccccc21 (stereo not given)	80*
O=C(O)CSc1ncnc2scc(-c3ccc(Br)cc3)c12	68*
S=c1n(CN2CCOCC2)nc2n1CCCCC2	100
SMILES	VACV E9 pol inh
CC(C)CSc1nc2c(cnn2-c2ccccc2)c(=O)[nH]1	100
CSc1ncc(Cl)c(C(=O)Nc2nnc(SCc3ccc(F)cc3)s2)n1	68*
CCC(=O)c1cc(Cl)cc(Cl)c1O	97
CC1CN(C(=O)N2CCC(C(=O)O)CC2)c2cc(Cl)ccc2O1 (stereo not given)	68*
Cc1cc(C)nc(N2Cc3ccccc3C2=N)n1	69*
CC(C)(C)c1csc(-c2ccc(-c3cccs3)s2)n1	100
Cc1cc(C)nc(NC(N)=NCc2ccccc2)n1	98
CCCC(=O)Nc1cccc(N)c1	101
C[n+]1cc2c3c(ccc2c2ccc4cc5c(cc4c21)OCO5)OCO3	93
CCOC(=O)CCc1ccc(OCc2c(C)c(C)c(C)c(C)c2C)cc1	96
COc1ccc(OC)c(-c2n(C)c3ccccc3[n+]2C)c1	75
COc1ccc2c(c1)c1c3n2CCNC3CCC1 (stereo not given)	92
CCCC1CCC(c2ccc(C(N)=O)cc2)CC1 (stereo not given)	99
O=C1Sc2ccc(S(=O)(=O)Nc3ccc(Br)cc3)c3cccc1c23	100
Cc1ccccc1CN1C(=O)C(O)(CC(=O)c2ccc(N)cc2)c2ccccc21 (stereo not given)	90
Cc1ccccc1Cn1c(=O)n(CC2CCC(C(=O)NCc3ccccc3)CC2)c(=O)c2ccccc21 (stereo not given)	103
Nc1ccc(-c2ccc(N)cc2)cc1	72*
CN1/C(=C/c2cccc[n+]2C)C=Cc2ccccc21	97
Clc1ccccc1OCc1nnc2n1CCC2	95
CSC1=NC(=O)/C(=C\c2cccc3ccccc23)S1	73*
CN(C)CCCN=C(NO)c1c(Cl)cccc1Cl	113
O=C(O)c1ccc(/C=N/N2C(=O)c3cccc4cccc(c34)C2=O)cc1	102
Clc1cccc(OCCN2CCN(c3ccccc3)CC2)c1	100
CC1=C/C(=C/c2ccco2)C(=O)O1	100
CCOC(=O)c1cncc(C#CCOC(=O)Nc2cc(Cl)cc(Cl)c2)c1	102
SMILES	VACV E9 pol inh
CCOc1ccc(NC(=S)NC(C)(C)CC)cc1	99
COc1ccc(/C=C2\SC(=S)N(/N=C/c3ccc(OC)cc3)C2=O)cc1	100
N#Cc1c(N)nc(SCc2ccccc2)c(C#N)c1-c1ccccc1	83*
CCn1c(=O)c(-c2ccc3ccccc3n2)cc2cc(Cl)ccc21	107
COC(=O)/C=C\c1cn(-c2ccccc2)nc1-c1ccc(OC)cc1	85
CC1(C)CC(=O)/C(=C(\O)Cc2ccccc2)C(=NCc2ccccc2)C1	93
Cc1ccc2cc3cc(C(=O)NCCCN4CCCCCC4)sc3nc2c1	66*
O=C1CNC(=O)N1/N=C/c1cccc2ccccc12	100
Cc1cc(N2CCN(c3ccccc3)CC2)n2nc(-c3ccccc3)cc2n1	100
CCOc1cccc(=NC2CCCCC2)c2c(C)n(C)c(C)c12	89*
O=C(Cn1c(=O)c2sccc2n(Cc2cccc(Cl)c2)c1=O)NCc1ccco1	100
Cc1ccc(S(=O)(=O)NCc2ccccc2)cc1C(=O)N1CCCCCC1	97
O=C(Cc1nc2ccccc2o1)c1cccnc1	104
O=C(N(c1ccccc1)C1C=CS(=O)(=O)C1)C12CC3CC(CC(C3)C1)C2 (stereo not given)	99
COC(=O)CN1C(=O)/C(=C/c2ccc(OCc3ccccc3)c(OC)c2)SC1=S	100
S=c1[nH]c(=S)c2cnc(N3CCc4ccccc43)nc2[nH]1	98
c1cc[n+](C[n+]2ccccc2)cc1	103
O=S(=O)(Nc1ccc(C(O)(C(F)(F)F)C(F)(F)F)cc1)c1ccccc1	98
Cc1cc(C)cc(C(=O)N2CC(C)CC(C)C2)c1 (stereo not given)	98
Cc1ccc(/C(O)=C/c2nc3ccccc3[nH]c2=O)cc1C	100
COc1ccc2c(c1)[C@@]1(C)CCC[C@](C)(CO)C1CC2 (stereo not given in full)	100
O=C(CSC1=NCCc2ccccc21)c1ccc(-c2ccccc2)cc1	69*
CC[n+]1ccc(C)c2ccccc21	99
NNC(=O)c1nnn(-c2nonc2N)c1CNc1ccccc1	96
O=S(=O)(/C=C/c1ccccc1)Nc1ccc(F)cc1	76*
SMILES	VACV E9 pol inh
O=S(=O)(Cc1ccccc1)Nc1noc2ccccc12	88
CN(C)[C@@H]1C(=O)C(C(N)=O)=C(O)[C@@]2(O)C(=O)C3=C(O)c4c(O)cccc4[C@@](C)(O)[C@H]3C[C@@H]12	99
FC(F)(F)c1cc(/C=C\c2noc(-c3ccccc3CN3CCCC3)n2)cc(C(F)(F)F)c1	86
CC1CC(C)CN(CC(O)Cn2c3ccccc3c3ccccc32)C1 (stereo not given)	92
Cc1ccc(C)n1C(CC(=O)O)c1ccsc1 (stereo not given)	73*
COc1ccc(-c2n[nH]c3c2C(c2ccccc2)N(c2ccccc2)C3=O)cc1 (stereo not given)	102
CCc1ccc(NC(=S)N2CCC(N(C)C(C)C)CC2)cc1	87
Cc1ccc(-c2onc3ccc(Cl)cc23)cc1	100
Cc1ccc(NC(=O)CSC2=NC3(CCCCC3)Nc3ccccc32)cc1	100
COc1ccc2cc3cc(C(=O)NCCN(C)C)oc3nc2c1	40*
COc1ccc(SCC(=O)NCc2ccc3c(c2)OCO3)cc1	93
COc1ccc(C2=NS(=O)(=O)N(C)C(C(=O)N3CCC(C)CC3)=C2)cc1OC	104
O=C(Nc1ccc(CN2CCS(=O)(=O)CC2)cc1)c1ccco1	110
CCOC(=O)c1ccc(CN)cc1	98
